Results: the supplement of paper PMC10849652
Of roughly 7,900 targets only a part is listed; those with a hit were picked by preference. About 0.6% of all pairs of compound and target were hits.

Key:
Assay in all cases: log2 fold change, soluble protein after heating vs DMSO (PISA); higher = thermal stabilisation; K562 cells, 10 uM, 30 min; active = over 0.2 and 3.5 SD of the protein, either way, in both replicates (recomputed)
erlotinib = compound: C#Cc1cccc(Nc2ncnc3cc(OCCOC)c(OCCOC)cc23)c1 [erlotinib]
Outline: (§1)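 Quantification of soluble protein used TMTpro 16plex LC-MS/MS, with channel sums equalised. Samples were the supernatant after 21,000xg for 90 min of pooled aliquots from K562 cells (2×10^6 cells/mL) treated with 10 μM compound for 30 min, heated for 3 min over 48°C-58°C, and extracted in PBS with 0.5% NP-40 at 4°C. Values, from duplicates, describe thermal stability against control samples on a log2 fold-change scale.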

[1] = compound: C1=CC(=C(C=C1Cl)C2=NC3=NC=CN=C3C(=N2)NC4=CC=NC=C4)F
Outline: as §1

[2] = compound: C1=CC(=CC=C1C2=NC3=C(N2)C=C(C=C3)C(=O)N)OC4=CC=C(C=C4)Cl
Outline: as §1

[3] = compound: C1=CC2=NC=CN=C2C=C1/C=C/3\C(=O)NC(=O)S3
Outline: as §1

[4] = compound: C1=CC=C(C=C1)C2=NC(=C(N2)C3=CC=NC=C3)C4=CC(=C(C=C4)Cl)O
Outline: as §1

[5] = compound: C1CCN(C1)C(=O)NC2=CC=CC(=C2)NC3=NC=C(C(=N3)NCCC4=CN=CN4)Br
Outline: as §1

[6] = compound: C1CN(CCC1(CC2=CC=C(C=C2)Cl)N)C3=NC=NC4=C3C=CN4
Outline: as §1

IRAK-1-4 Inhibitor I = compound: C1COCCN1CCN2C3=CC=CC=C3N=C2NC(=O)C4=CC(=CC=C4)[N+](=O)[O-] [IRAK-1-4 Inhibitor I]
Outline: as §1

ralimetinib = compound: CC(C)(C)Cn1c(N)nc2ccc(-c3[nH]c(C(C)(C)C)nc3-c3ccc(F)cc3)nc21 [ralimetinib]
Outline: as §1

[7] = compound: CC(C)(O)CC(=O)NCCn1ccc2ncnc(Nc3ccc(Oc4cccc(C(F)(F)F)c4)c(Cl)c3)c21
Outline: as §1

[8] = compound: CC(C)C1=C2N=C(C=C(N2N=C1)NCC3=CC=CC=C3)NCCCCCCN
Outline: as §1

[9] = compound: CC(C)C[C@@H](C=O)NC(=O)[C@H](CC(C)C)NC(=O)[C@H](CC(C)C)NC(=O)OCc1ccccc1
Outline: as §1

pinometostat = compound: CC(C)N(C[C@H]1O[C@@H](n2cnc3c(N)ncnc32)[C@H](O)[C@@H]1O)[C@H]1C[C@@H](CCc2nc3cc(C(C)(C)C)ccc3[nH]2)C1 [pinometostat]
Outline: as §1

[10] = compound: CC1=C(C(CC(=O)N1)C2=CC=C(C=C2)C(F)(F)F)C(=O)NC3=C(C=C4C(=C3)C=NN4)F
Outline: as §1

[11] = compound: CC1=C(C2=C(C=C1)C(=O)C3=CC=CC=C3N2CCCN)C
Outline: as §1

[12] = compound: C/C(=N\NC(=O)C1=CC(=CC=C1)S(=O)(=O)N2CCOCC2)/C3=C(C=CC(=C3)Cl)O
Outline: as §1

[13] = compound: C1=CC2=C(C=CC(=C2)/C=C\3/C(=O)NC(=NCC4=CC=CS4)S3)N=C1
Outline: as §1

[14] = compound: C1=CC=C2C(=C1)C3=NNC4=CC=CC(=C43)C2=O
Outline: as §1

[15] = compound: CC(=O)c1cnc2ccc(-c3cc(Cl)c(O)c(Cl)c3)nc2c1N[C@H]1CC[C@H](CN(C)C)CC1
Outline: as §1

ibrutinib = compound: C=CC(=O)N1CCC[C@@H](n2nc(-c3ccc(Oc4ccccc4)cc3)c3c(N)ncnc32)C1 [ibrutinib]
Outline: as §1

Measured: log2 fold change

CLN3 (UniProt Q13286)
inactive: erlotinib 0 | [1] 0.025 | [2] 0.162 | [3] 0.117 | [4] -0.05 | [5] 0.055 | [6] 0.026 | IRAK-1-4 Inhibitor I 0.106 | ralimetinib -0.05 | [7] -0.011 | [9] -0.043 | pinometostat -0.113 | [10] 0.054 | [11] -0.147
active: [8] -0.532

CAD (UniProt H7BZB3)
inactive: [12] -0.061 | [13] 0.242 | [14] -0.058 | [15] -0.322

COMMD3-BMI1 (UniProt R4GMX3)
inactive: [12] -0.043 | [1] -0.051 | [13] 0.077 | [14] -0.169 | [5] -0.191 | [6] 0.095 | [15] 0.055 | [7] -0.003 | [10] 0.028 | [11] -0.071

CARD9 (UniProt Q9H257)
inactive: erlotinib -0.173 | [12] 0.211 | [2] 0.056 | [13] -0.184 | [4] 0.129 | [14] -0.058 | IRAK-1-4 Inhibitor I -0.181 | [15] -0.255 | ralimetinib 0.15 | [8] 0.071 | [9] 0.178 | pinometostat 0.202

CCNL1 (UniProt Q9UK58)
inactive: erlotinib -0.001 | [2] 0.094 | [8] -0.188

COMMD1 (UniProt Q8N668)
UniProt Q8N668, sequence (Q8N668 whole entry, looked up): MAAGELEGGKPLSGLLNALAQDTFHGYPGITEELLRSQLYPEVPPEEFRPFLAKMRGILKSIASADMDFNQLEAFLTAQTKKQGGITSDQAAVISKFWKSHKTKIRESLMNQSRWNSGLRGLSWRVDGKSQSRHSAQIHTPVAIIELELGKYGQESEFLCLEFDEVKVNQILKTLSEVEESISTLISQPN
inactive: erlotinib -0.136 | [1] -0.241 | [2] 0.15 | [3] -0.088 | [4] 0.066 | [5] 0.037 | [6] -0.083 | IRAK-1-4 Inhibitor I -0.033 | ibrutinib -0.083 | ralimetinib 0.036 | [7] 0.06 | [8] -0.177 | [9] 0.19 | pinometostat 0.046 | [10] 0.027 | [11] 0.006

CRTC3 (UniProt Q6UUV7)
UniProt Q6UUV7, sequence (Q6UUV7 whole entry, looked up): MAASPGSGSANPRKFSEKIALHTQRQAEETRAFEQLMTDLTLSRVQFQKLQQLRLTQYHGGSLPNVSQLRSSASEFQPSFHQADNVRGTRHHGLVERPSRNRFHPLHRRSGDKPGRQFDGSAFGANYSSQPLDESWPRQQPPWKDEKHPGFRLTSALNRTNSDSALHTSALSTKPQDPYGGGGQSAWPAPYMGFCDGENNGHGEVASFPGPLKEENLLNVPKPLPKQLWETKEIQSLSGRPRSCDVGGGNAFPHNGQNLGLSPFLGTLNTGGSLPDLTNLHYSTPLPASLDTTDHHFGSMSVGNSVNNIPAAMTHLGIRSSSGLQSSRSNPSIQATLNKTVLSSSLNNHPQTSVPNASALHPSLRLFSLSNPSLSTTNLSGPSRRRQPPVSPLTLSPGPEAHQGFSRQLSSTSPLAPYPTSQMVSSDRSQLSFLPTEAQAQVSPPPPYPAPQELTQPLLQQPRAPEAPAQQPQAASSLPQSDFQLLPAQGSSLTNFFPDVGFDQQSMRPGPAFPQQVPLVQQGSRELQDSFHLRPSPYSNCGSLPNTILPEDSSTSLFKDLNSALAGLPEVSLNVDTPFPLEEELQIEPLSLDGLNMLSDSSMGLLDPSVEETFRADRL
inactive: [1] 0.04 | [3] 0.094 | [4] -0.146 | [5] 0.02 | [6] 0.075 | ibrutinib -0.035 | ralimetinib 0.048 | [7] -0.104 | [9] 0.042 | [11] 0

CCM2 isoform 2 (UniProt Q9BSQ5)
UniProt Q9BSQ5, sequence (Q9BSQ5 whole entry, looked up): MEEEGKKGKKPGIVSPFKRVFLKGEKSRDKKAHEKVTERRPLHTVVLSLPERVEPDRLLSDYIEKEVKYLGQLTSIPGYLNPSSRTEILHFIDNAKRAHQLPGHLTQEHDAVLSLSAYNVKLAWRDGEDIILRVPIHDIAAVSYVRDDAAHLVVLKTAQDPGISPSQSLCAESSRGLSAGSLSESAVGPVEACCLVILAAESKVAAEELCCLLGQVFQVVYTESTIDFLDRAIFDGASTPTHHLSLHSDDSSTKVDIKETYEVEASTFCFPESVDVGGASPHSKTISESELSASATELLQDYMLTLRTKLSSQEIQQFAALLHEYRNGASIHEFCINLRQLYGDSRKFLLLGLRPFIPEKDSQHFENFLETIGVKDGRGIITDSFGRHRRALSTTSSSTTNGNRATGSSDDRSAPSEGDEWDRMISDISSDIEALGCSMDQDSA
inactive: erlotinib 0.142 | [1] -0.042 | [2] 0.035 | [3] 0.083 | [4] 0.013 | [5] 0.09 | [6] 0.16 | IRAK-1-4 Inhibitor I 0.027 | ibrutinib -0.004 | ralimetinib 0.04 | [7] 0.027 | [8] -0.085 | [9] 0.009 | pinometostat 0.056 | [11] -0.013

CFAP58 (UniProt Q5T655)
inactive: [4] 0.047 | ralimetinib -0.04 | [9] -0.035

CFAP47 (UniProt Q6ZTR5)
UniProt Q6ZTR5, sequence (Q6ZTR5 whole entry, looked up): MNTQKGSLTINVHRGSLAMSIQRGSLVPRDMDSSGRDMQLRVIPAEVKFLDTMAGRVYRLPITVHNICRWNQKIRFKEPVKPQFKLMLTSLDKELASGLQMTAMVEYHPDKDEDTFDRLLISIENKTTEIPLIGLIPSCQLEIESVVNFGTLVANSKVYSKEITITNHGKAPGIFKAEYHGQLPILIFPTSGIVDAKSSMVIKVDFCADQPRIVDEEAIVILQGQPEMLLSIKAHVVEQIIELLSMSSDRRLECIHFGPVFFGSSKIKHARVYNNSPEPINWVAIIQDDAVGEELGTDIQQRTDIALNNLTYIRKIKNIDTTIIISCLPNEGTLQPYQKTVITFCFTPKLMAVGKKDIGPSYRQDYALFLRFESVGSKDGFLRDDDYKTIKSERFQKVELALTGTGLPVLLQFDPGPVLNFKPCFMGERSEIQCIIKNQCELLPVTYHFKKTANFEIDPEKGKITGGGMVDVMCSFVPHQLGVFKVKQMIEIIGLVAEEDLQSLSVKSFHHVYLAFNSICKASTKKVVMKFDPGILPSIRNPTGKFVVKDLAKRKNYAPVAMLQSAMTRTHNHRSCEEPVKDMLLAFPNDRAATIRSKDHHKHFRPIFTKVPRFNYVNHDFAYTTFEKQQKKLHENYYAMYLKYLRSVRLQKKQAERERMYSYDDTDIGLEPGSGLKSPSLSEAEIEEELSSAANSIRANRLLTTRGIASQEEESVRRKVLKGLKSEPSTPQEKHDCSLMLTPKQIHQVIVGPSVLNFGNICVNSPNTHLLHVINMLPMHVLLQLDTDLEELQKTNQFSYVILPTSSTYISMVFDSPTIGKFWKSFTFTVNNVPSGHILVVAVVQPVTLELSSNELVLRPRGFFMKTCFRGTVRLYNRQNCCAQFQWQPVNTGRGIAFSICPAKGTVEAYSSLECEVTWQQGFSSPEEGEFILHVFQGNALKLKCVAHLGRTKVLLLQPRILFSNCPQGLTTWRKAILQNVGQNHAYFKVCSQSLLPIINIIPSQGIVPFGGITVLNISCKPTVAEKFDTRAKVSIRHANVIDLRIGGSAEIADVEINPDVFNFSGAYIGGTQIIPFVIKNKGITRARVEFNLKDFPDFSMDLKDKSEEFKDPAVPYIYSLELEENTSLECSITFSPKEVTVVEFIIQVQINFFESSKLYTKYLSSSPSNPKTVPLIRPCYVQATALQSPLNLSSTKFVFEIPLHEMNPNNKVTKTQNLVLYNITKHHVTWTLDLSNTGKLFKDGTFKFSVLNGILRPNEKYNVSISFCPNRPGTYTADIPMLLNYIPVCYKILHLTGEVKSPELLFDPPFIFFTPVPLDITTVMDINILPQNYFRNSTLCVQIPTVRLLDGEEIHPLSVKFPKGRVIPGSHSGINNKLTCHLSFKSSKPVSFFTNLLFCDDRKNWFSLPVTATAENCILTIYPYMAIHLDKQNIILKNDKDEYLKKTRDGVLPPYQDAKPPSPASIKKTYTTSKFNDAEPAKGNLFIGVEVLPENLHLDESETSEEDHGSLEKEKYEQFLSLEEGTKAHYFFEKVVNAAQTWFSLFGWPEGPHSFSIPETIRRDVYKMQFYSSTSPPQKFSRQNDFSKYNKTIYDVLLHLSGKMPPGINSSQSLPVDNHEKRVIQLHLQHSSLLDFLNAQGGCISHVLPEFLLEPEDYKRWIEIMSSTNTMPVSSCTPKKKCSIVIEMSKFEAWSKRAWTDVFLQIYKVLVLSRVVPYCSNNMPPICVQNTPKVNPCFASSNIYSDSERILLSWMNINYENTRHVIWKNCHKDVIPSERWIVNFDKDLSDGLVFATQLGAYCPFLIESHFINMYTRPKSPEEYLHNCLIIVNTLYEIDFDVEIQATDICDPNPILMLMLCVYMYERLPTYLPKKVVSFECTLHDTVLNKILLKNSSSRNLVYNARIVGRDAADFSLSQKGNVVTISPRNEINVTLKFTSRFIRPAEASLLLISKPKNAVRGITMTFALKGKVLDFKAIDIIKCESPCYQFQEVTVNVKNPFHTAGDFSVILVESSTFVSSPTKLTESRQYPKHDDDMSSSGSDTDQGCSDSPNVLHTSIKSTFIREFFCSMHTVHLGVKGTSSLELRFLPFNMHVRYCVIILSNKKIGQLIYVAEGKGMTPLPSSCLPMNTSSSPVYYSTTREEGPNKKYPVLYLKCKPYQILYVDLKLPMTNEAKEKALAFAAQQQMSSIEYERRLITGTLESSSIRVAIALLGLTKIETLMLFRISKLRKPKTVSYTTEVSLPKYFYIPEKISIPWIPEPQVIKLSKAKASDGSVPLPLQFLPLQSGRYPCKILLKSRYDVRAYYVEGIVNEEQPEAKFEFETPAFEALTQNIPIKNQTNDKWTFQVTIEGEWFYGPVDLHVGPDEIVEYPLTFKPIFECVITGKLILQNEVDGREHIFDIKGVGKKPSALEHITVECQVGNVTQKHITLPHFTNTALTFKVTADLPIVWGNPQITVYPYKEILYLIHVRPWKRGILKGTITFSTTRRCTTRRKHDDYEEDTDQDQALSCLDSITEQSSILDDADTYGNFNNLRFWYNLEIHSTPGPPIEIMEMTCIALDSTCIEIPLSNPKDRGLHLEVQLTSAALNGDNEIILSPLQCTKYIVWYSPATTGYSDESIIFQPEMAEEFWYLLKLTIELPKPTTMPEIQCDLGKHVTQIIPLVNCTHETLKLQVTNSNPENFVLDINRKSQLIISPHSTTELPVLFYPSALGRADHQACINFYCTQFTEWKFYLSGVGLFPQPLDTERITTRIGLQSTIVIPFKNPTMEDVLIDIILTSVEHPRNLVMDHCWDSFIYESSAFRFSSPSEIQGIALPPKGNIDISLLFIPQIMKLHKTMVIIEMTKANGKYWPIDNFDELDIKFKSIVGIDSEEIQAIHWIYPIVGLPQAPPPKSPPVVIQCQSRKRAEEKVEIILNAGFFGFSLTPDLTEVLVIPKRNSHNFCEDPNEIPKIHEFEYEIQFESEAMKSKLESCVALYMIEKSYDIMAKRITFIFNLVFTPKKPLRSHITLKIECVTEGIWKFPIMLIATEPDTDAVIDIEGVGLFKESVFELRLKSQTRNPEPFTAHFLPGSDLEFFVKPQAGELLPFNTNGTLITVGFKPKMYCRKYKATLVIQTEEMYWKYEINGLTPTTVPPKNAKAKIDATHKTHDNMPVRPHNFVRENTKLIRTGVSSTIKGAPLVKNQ
active: [12] -0.734
inactive: [1] 0.053 | [13] 0.355 | [3] -0.123 | [14] 0.132 | ibrutinib -0.109 | [15] 0.153 | [7] 0.006

CKS2 (UniProt P33552)
UniProt P33552, sequence (P33552 whole entry, looked up): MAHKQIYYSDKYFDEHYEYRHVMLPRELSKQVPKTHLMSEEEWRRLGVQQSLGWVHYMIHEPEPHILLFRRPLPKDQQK
inactive: [12] 0.125 | [13] 0.116 | [3] -0.001 | [14] -0.032 | [5] 0.022 | [6] 0.02 | ibrutinib -0.087 | [15] -0.168 | [10] 0.047 | [11] -0.058

CHPT1 (UniProt Q8WUD6)
UniProt Q8WUD6, sequence (Q8WUD6 whole entry, looked up): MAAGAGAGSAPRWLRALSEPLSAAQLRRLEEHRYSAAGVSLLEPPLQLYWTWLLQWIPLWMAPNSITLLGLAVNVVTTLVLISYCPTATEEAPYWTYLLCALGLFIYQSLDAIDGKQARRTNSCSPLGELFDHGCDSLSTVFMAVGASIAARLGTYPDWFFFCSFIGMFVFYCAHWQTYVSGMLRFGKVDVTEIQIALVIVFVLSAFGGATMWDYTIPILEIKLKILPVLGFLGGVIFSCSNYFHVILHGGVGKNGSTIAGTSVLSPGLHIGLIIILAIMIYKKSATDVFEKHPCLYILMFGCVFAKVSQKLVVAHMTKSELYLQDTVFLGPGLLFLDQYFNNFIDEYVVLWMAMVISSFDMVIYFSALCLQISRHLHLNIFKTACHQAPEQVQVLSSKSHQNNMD
inactive: [12] 0.181 | [1] 0.24 | [13] 0.078 | [4] 0 | [14] -0.024 | [5] -0.004 | [6] 0.01 | [15] 0.023 | ralimetinib -0.132 | [7] 0.223 | [9] -0.002 | [10] 0.26 | [11] 0.044
